Results reported in the supplement of paper PMC11732987, “Enantioselective OTUD7B fragment discovery through chemoproteomics screening and high-throughput optimisation” (Communications Chemistry, 2025).

Legend:
Test in all cases: log2 ratio of Biotin-Ahx-Ub-VS probe labelling (fragment/DMSO); higher = less target engagement (more negative = stronger competition), active = hit call of the paper (q ≤ 0.05, log2 ratio ≤ -1)
Settings in all cases: compound concentration: 200 uM; treatment time: 3 h
USP34 = USP34 (UniProt Q70CQ2)
Outline: (§1)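 Triplicate samples of HEK293T lysate, 495 µg each, received fragment at 200 µM or vehicle for 3 h, followed by Biotin-Ahx-Ub-VS (0.5 µM final) for 1 h. After NeutrAvidin enrichment of labelled DUBs and LysC/trypsin digestion, peptides were run by diaPASEF LC-MS/MS. The values are average log2 fragment/vehicle ratios from global-median-normalised Spectronaut label-free quantities, tested by unpaired t-test on proteins having ≥2 unique peptides.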

USP36 = molecular target: T1, USP36 (UniProt Q9P275)
T1 sequence (whole entry): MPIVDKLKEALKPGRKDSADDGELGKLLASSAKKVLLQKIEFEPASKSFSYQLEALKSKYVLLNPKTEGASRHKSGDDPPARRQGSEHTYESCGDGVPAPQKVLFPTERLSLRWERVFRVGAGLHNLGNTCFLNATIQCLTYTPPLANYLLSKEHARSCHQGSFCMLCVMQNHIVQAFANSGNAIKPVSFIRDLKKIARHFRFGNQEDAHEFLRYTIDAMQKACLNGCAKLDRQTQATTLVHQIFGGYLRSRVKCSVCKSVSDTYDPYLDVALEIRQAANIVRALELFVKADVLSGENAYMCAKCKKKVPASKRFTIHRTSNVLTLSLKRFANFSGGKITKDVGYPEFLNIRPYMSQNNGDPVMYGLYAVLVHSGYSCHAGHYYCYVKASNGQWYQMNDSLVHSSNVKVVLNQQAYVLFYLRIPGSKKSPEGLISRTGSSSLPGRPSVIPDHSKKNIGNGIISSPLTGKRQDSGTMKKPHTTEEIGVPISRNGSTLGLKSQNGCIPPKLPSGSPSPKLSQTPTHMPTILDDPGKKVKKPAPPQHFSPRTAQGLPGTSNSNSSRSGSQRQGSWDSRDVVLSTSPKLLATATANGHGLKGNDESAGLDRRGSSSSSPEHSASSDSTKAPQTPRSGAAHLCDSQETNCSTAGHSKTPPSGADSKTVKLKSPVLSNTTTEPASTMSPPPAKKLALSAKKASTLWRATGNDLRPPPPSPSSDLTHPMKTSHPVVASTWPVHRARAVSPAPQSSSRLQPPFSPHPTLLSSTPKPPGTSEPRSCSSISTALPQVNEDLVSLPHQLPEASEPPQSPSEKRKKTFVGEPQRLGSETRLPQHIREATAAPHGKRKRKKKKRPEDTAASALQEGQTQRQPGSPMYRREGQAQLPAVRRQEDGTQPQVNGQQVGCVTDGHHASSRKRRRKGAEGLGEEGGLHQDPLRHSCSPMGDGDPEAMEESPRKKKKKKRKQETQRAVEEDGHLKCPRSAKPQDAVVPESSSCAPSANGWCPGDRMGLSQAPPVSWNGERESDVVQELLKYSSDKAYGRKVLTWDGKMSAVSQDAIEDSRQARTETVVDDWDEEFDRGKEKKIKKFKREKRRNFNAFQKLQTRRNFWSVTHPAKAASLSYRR
Outline: as §1

USP38 = molecular target: T2, USP38 (UniProt Q8NB14)
T2 sequence (whole entry): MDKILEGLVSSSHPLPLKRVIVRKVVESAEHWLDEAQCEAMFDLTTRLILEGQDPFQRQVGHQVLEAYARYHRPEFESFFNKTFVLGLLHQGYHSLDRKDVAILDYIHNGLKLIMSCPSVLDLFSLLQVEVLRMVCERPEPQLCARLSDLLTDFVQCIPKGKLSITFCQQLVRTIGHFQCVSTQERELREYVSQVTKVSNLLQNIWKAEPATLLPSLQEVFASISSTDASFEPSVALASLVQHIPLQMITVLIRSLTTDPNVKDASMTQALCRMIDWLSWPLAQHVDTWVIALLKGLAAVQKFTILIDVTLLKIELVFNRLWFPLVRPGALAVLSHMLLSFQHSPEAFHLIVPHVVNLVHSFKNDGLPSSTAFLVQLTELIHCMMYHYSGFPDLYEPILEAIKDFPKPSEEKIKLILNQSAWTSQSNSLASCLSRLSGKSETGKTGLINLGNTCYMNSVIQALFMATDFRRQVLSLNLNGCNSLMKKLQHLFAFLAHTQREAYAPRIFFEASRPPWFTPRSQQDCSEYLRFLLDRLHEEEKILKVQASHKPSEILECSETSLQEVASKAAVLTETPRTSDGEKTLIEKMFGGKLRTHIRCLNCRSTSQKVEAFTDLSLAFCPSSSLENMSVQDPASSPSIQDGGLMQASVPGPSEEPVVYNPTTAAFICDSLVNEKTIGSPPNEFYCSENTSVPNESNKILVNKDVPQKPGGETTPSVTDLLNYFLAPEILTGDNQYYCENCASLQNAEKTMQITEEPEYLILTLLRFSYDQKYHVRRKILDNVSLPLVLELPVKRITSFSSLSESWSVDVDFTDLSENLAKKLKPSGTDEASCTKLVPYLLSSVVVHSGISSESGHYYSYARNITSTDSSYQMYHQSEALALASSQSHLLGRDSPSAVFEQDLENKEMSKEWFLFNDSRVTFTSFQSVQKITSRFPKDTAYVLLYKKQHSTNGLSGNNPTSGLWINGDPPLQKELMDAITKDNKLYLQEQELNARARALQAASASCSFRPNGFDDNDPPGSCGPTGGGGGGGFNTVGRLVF
Outline: as §1

USP39 = molecular target: T3, USP39 (UniProt Q53GS9)
T3 sequence (whole entry): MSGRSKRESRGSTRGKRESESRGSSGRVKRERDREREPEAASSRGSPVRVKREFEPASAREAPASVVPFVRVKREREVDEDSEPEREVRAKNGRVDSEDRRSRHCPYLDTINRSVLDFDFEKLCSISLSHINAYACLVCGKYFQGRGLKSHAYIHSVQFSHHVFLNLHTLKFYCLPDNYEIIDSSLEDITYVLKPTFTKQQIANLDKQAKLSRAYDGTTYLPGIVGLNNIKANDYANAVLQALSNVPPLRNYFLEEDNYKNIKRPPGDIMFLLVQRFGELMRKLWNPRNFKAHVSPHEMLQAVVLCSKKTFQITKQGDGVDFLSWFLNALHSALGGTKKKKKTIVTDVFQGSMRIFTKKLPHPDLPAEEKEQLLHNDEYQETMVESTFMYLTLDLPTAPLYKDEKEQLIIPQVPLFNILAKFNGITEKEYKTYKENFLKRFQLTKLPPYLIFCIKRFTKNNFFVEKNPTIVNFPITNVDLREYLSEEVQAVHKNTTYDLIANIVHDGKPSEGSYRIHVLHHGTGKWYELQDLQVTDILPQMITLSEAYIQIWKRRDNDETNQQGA
Outline: as §1

USP4 = molecular target: T4, USP4 (UniProt Q13107)
T4 sequence (whole entry): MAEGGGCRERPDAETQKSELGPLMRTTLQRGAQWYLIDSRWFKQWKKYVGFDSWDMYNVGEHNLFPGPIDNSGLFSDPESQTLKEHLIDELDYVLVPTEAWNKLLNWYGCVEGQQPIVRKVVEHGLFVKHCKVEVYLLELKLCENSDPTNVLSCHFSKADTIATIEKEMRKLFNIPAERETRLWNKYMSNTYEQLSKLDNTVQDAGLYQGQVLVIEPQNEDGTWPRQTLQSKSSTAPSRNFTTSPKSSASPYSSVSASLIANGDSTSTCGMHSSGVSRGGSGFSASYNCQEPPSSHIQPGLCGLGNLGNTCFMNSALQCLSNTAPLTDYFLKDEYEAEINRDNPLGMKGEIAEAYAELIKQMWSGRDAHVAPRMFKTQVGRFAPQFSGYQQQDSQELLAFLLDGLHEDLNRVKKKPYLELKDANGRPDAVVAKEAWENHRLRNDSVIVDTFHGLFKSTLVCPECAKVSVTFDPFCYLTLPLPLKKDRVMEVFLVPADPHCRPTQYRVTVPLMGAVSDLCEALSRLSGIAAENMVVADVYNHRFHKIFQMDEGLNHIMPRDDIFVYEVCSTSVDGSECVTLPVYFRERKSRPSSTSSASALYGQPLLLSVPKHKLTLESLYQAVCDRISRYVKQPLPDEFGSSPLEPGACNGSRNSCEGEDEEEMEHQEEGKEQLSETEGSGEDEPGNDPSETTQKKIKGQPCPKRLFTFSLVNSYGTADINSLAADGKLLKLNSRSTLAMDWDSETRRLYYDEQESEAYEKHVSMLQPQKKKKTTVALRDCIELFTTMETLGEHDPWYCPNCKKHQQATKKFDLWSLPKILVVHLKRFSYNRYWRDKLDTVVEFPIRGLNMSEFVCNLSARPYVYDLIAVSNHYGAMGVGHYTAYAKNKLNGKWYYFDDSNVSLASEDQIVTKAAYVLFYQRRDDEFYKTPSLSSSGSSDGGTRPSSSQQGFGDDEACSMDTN
Outline: as §1

Measured: log2 ratio of Biotin-Ahx-Ub-VS probe labelling

USP34, sequence (Q70CQ2 whole entry, the tested form may be a part): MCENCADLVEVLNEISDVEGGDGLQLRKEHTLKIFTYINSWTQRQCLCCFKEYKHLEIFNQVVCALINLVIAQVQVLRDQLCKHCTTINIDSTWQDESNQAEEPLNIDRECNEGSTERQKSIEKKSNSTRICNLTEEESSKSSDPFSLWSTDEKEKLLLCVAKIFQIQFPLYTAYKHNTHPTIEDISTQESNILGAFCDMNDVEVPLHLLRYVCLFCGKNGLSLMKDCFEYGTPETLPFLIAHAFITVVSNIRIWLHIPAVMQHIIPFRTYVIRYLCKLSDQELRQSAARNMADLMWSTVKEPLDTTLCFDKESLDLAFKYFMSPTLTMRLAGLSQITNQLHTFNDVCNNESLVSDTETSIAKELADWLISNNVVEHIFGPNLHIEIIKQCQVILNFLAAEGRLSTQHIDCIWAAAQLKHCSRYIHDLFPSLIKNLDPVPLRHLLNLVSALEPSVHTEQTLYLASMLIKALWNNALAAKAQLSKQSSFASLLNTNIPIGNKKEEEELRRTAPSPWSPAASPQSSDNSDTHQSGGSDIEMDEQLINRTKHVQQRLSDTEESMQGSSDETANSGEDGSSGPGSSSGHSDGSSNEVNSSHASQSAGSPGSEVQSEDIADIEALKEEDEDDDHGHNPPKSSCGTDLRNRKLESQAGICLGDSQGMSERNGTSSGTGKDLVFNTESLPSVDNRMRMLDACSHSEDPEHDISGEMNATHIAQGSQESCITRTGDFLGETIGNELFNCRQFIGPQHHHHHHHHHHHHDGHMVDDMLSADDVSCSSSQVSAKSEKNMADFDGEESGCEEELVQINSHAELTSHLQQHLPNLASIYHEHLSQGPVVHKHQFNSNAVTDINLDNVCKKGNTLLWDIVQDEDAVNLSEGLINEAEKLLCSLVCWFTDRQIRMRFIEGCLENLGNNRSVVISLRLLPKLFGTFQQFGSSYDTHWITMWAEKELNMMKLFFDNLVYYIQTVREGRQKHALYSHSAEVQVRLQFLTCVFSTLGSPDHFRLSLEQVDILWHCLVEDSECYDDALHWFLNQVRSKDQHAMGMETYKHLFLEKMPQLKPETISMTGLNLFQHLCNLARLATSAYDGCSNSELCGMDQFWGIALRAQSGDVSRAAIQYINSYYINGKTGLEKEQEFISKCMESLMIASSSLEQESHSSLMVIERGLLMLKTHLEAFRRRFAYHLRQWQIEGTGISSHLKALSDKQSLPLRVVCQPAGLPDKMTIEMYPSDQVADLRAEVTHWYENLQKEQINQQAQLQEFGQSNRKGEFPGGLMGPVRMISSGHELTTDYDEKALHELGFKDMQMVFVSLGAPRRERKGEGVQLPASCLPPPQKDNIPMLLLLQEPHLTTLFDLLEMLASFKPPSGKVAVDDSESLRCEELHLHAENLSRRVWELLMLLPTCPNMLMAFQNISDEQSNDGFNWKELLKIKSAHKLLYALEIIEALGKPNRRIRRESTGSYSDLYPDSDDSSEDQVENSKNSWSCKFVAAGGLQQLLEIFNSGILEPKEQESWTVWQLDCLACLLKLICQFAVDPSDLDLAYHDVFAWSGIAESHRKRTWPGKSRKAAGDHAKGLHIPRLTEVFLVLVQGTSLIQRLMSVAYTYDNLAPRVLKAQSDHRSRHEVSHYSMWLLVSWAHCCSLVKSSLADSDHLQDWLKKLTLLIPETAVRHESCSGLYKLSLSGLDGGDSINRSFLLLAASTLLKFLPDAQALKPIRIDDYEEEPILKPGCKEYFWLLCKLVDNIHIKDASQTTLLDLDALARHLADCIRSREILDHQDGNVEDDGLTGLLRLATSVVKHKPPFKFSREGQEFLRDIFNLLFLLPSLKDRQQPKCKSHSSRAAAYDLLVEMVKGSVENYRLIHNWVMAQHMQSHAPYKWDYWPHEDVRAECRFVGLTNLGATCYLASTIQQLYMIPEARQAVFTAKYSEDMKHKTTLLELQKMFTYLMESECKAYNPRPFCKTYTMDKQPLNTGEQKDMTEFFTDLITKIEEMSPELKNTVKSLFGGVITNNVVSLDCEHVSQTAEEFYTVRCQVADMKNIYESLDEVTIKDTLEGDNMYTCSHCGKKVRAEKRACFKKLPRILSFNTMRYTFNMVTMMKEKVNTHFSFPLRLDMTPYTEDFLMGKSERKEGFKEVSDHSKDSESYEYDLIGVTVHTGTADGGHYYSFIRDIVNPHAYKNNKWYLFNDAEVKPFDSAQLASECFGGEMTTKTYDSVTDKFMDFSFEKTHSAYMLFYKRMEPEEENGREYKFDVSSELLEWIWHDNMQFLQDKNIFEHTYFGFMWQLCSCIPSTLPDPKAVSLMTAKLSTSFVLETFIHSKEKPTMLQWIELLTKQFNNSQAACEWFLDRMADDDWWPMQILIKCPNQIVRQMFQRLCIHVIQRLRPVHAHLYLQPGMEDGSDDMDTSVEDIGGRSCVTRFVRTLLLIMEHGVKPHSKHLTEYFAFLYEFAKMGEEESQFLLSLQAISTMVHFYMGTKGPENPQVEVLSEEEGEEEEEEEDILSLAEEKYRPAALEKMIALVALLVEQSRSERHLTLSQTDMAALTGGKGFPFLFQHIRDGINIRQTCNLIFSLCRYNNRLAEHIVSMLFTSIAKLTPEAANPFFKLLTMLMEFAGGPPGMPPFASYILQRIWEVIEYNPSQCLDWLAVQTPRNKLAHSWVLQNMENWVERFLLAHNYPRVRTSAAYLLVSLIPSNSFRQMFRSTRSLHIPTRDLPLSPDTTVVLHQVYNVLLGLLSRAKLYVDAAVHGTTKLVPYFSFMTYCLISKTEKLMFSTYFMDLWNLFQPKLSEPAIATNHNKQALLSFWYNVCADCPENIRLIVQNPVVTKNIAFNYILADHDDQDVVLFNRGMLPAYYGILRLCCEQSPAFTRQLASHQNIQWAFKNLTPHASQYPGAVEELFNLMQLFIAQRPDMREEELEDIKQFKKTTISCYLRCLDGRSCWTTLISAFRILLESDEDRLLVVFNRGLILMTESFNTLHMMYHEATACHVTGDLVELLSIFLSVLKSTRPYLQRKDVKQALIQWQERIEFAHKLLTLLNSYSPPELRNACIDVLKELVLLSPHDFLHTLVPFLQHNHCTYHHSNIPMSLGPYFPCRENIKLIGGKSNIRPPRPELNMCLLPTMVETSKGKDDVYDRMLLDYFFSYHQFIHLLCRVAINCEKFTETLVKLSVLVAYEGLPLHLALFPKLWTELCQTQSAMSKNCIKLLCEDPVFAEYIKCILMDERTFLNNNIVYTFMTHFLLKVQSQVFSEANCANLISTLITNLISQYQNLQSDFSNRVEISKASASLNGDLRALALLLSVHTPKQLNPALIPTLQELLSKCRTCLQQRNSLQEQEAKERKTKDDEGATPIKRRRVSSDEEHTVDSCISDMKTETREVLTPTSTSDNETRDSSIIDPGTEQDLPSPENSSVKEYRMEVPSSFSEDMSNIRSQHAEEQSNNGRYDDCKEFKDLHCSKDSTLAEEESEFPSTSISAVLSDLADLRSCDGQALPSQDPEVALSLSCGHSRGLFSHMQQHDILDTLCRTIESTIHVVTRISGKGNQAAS

Cc1cccnc1NC(=O)C1CCN(C(=O)CCl)CC1.Cl
inactive: USP34 -0.124 | USP36 -0.102 | USP38 -0.157 | USP39 0.0484 | USP4 0.0404
